SMILES strings stand for the structures. This is part of a sample that, as a whole, favours compounds with a hit. Of some 83,000 tested, about 20% had one in any assay.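 Activity criterion: percent growth below 10, measured after cells in 96-well plates were exposed to a single compound concentration for 48 hours.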 Unmarked numbers belong to inactive results. Active and inactive are the calls of the source.

The assay relates to MDA-MB-468 breast. Description: NCI-60 one-dose screen, 48 h (100 = growth as untreated, 0 = no growth, -100 = all killed). To be noted: 10 µM unless noted.
As for `CC(=O)O[C@H]1CC[C@]2(C)[C@H]3CC[C@@H]4[C@H]5[C@H](C(C)C)CC[C@]5(C(=O)OCC(CO)(CO)N=C(N)N)CC[C@@]4(C)[C@]3(C)CC[C@H]2C1(C)C`, the growth was -25.5% (active).
Regarding `Cc1ccccc1C[P+](c1ccccc1)(c1ccccc1)c1ccccc1`, the growth is -17.6% (active).
For `CCN1C2CCC1/C(=C\c1ccccc1)C(=O)/C2=C/c1ccccc1` the value was 16.1%; for `CCOc1ccccc1Cn1ccnc1CCc1c(Cl)c(O)cc(O)c1C(=O)OC`, 106%; for `Clc1ccc(C2CC(c3cccc(Nc4ccncc4)c3)=NN2c2ccccc2)cc1` (stereo not given), 61.6%.
Under `CCN1CCN(C(=O)[C@]23CC[C@@H](C)[C@H](C)[C@H]2C2=CC[C@@H]4[C@@]5(C)C/C(=C/c6cccc(OC)c6OC)C(=O)C(C)(C)[C@@H]5CC[C@@]4(C)[C@]2(C)CC3)CC1` stands 16.4%.
Consider `COC(=O)/C=C1\SC(=Nc2ccc(C(F)(F)F)cc2)N(CCc2c[nH]c3ccccc23)C1=O`, for which the growth was -66.3% (active).
As to `COc1cc(N=Nc2ccc(O)c3ncccc23)c2ncccc2c1`, the growth was -36.5% (active).
Under `CC(=O)/C(=C\c1ccc(Cl)cc1)c1ccccc1` stands 0.454% (active); under `CCOC(=O)CN1/C(=N/c2sc3c(c2C(=O)OCC)CCN(C(=O)OCC)C3)SC(=O)/C1=C\C(=O)OC`, 79.6%.
Regarding `COC1OC(CO)C(OC)C(O)C1O` (stereo not given), the growth was 87.1%.
Under `CC(C(C(=O)N1CCCCC1)N1CCCCC1)N1CCCCC1` (stereo not given) stands 115%; under `COc1cc(-c2nn(-c3ccc(NC(=O)NCCNS(=O)(=O)c4ccc(F)cc4)cc3)cc2-c2ccncc2)ccc1Cl`, -27% (active).
Regarding `CC[C@H](Nc1ncnc2nc[nH]c12)c1nc2cccc(NCc3ccc(C(=O)NO)o3)c2c(=O)n1-c1ccccc1`, the growth was 84.7%.
For `CC1(C)CCC(C)(C)NC(=S)N1` the value was 103%; for `CC1(C)CC(=O)c2c(ccc(C(=O)C[C@@H](N)CO)c2N)O1`, 5.3% (active).
Regarding `Cc1cc2cc3c(=O)[nH]c(=O)cc-3n(CC(O)C(O)C(O)CO)c2cc1C` (stereo not given), the growth was 122%.
For `OC(c1ccccc1)C(NCc1ccccc1)c1ccccc1` (stereo not given) the value was 95.4%.
Under `CC(C)=CCCC(C)c1ccc(C)c2c1OCN(CC1CCNCC1)C2` (stereo not given) stands 7.48% (active).
Under `CCN(CC)CCCC(C)N/C(c1cccc(OC)c1)=c1\c(=O)[nH]n(-c2c3ccccc3nc3ccccc23)c(=O)\c1=C(/NC(C)CCCN(CC)CC)c1cccc(OC)c1` (stereo not given) stands -56.2% (active); under `CCn1cc(C(=O)O)c(=O)c2cc(F)c(N3CCN(CC(=O)Nc4ccc(S(=O)(=O)Nc5nccc(C)n5)cc4)C(C)C3)c(F)c21` (stereo not given), 96.4%.
Take `Oc1ccc2ccccc2c1CN1CCOCC1`: the growth was 123%.
Under `COc1cccc(-c2nc3sccn3c2-c2ccnc(NCCCNS(=O)(=O)c3c(Cl)cccc3Cl)c2)c1` stands 49.3%; under `CCOC(=O)c1ccc(C(=N)N)cc1`, 106%.
For `C=C1C(=O)O[C@H]2[C@H]1CC/C(COC(=O)c1c[nH]c3ccccc13)=C\CC[C@@]1(C)O[C@@H]21` the value was -68.5% (active).
For `Cc1ccc2nc(-c3ccc(C(=O)NNC(=S)Nc4ccccc4)cc3)[nH]c2c1` the value was 98.6%; for `O=C(Cn1ccc2ccccc21)Nc1ccc(-c2nc3ccccc3s2)cc1`, -50.2% (active).
As for `O=C(COc1ccc(Cl)cc1)N1CCN(Cc2ccc3c(c2)OCO3)CC1`, the growth was 98.5%.
As to `COC(=O)[C@]12CCC(C)(C)C[C@H]1[C@H]1C(=O)C[C@@H]3[C@@]4(C)c5c([nH]c6ccccc6c5=O)C(C)(C)[C@@H]4CC[C@@]3(C)[C@]1(C)CC2`, the growth was 34.5%.
For `COc1ccc(-n2c(SCC(=O)Nc3ccc(-c4nc5ccccc5[nH]4)cc3)nc3ccccc3c2=O)cc1` the value was -88.2% (active).
For `CCCCCCCCCCCCCCCCCC1=NCCN1CCNC(C)=O` the value was 114%; for `Clc1ccc(-c2ccc(CNCC3CCNCC3)o2)c(-c2ccccc2)c1`, -79.1% (active).
For the compound `CCO/C=N/NC(=O)c1ccncc1`, the growth is 107%.
For `O=c1c2ccccc2nc2n1Cc1nc3ccccc3c(=O)n1C2` the value was 90.6%; for `COc1ccc(C(C)=O)cc1S(=O)(=O)Nc1c(N)nc(SC)[nH]c1=O`, 97.6%.
For `O=C1c2cc(Cl)ccc2S(=O)(=O)c2c(NCCCNCCO)nc3ccccc3c21` the value was -14.1% (active).
Under `COc1cc(OC)c(C(=O)/C=C/c2cccc(C#N)c2)c(OC)c1` stands -13.8% (active).
For the compound `COc1cc(/C=C/c2cc(/C=C/c3ccc(O)c(OC)c3)n(-c3c(Cl)cccc3Cl)c(=O)n2)ccc1O`, the growth is 29.6%.
Under `CC1CC(C)/C(=N/NC(N)=O)C(C(O)CC2CCC(=O)NC2=O)C1` (stereo not given) stands 46.9%; under `CN(C)S(=O)(=O)c1ccc(S(=O)(=O)Nc2cccc(Cl)c2N2CCCCC2)cc1`, 67.8%.

Source of the values: PubChem BioAssay (NCI).
